# From PubChem BioAssay (Tox21)
# Values without a mark were called inactive. Calls come from the whole dose curve; as a rule, active = well fitted activation curve with a large enough effect in the repeat runs; inconclusive = weak or mixed curves; inactive = flat fitted curve, though single readings scatter.
# Target: KiSS-1 receptor (Homo sapiens) (UniProt Q969F8)
# Assay: Human kisspeptin (KISS1R) small molecule agonists, calcium flux assay in KISS1R-HEK293 cells (AID 1920064)
# Conditions: KISS1R-HEK293, calcium flux fluorescence, agonist; series mostly up to 76.8 µM; activation: at the top concentration
# Source text: National Center for Advancing Translational Sciences [NCATS]
# Division of Preclinical Innovation [DPI]
# U.S. Environmental Protection Agency [EPA]
# National Institutes of Environmental Health Sciences [NIEHS]
# National Toxicology Program [NTP]
# U.S. Food and Drug Administration [FDA]
# Kisspeptin and its receptor KISS1R play key roles in mammalian reproduction due to their involvement in the onset of puberty and control of the hypothalamic-pituitary-gonadal axis such as regulates GnRH release from the hypothalamus. The kisspeptin/KISS1R system also plays a direct role in peripheral organs (including the ovary, testis, uterus, and placenta) and is implicated in reproductive diseases such as miscarriage and polycystic ovary syndrome (PCOS). Abnormal KISS1R activity is associated with abnormal puberty, infertility, endometriosis, and hormone-dependent tumors. The KISS1 receptor (KISS1R, also called GPR54), a G-protein-coupled receptor (GPCR), acts (through phospholipase C) to increase intracellular inositol trisphosphate and then release intracellular calcium stores. Cell-based KISS1R-HEK293 assay is using HEK293 cells that have been genetically engineered to express the human KISS1R, which activity can be measured by calcium signaling. A compound/drug can activate (agonist) KISS1R that can be monitored by levels of intracellular calcium.
# KISS1R-HEK293 cells developed by Codex Corp contain human KISS1R gene, which was stably integrated into HEK 293 cells. The compound activation can be detected by fluorescence intensity via calcium flux assay. This cell line has been used to screen the Tox21 10K compound library to identify agonists of KISS1R.
# KISS1R-Hek293 cells were dispensed at 1500 cells/4uL/well in 1536-well black wall/clear bottom plates using a multidrop dispenser. After the assay plates were incubated at a 37 C/5% CO2 incubator for 18 hours, 4 microL of Calcium Dye Solution was added to each well. The plates were incubated at 37 C for 1 hour. And then 23 nL of compounds dissolved in DMSO, positive controls, or DMSO only was transferred to the assay plate by a pin tool station. The fluorescence intensity in the plates was measured using FDSS 7000EX kinetic plate reader with a filter set of Ex/Em=480/540 for 3 min at 1 sec intervals. Each test compound was measured at 15 concentrations and in triplicates.
# % is set by controls: 0 for no effect and ±100 for the full control effect.
# Sequence of KiSS-1 receptor (Homo sapiens) (Q969F8 whole entry, looked up): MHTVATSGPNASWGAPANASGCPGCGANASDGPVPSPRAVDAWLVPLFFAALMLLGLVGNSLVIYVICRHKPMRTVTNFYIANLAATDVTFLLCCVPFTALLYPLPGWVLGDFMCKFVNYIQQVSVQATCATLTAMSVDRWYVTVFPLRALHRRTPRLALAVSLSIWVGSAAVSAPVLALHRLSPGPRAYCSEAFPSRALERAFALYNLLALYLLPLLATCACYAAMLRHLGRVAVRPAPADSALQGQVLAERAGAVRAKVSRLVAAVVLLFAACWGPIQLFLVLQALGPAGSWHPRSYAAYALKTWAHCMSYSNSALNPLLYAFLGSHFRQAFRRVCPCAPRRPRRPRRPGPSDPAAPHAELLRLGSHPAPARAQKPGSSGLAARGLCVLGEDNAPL
row,SMILES,activation
1,Cc1ccc(S(=O)(=O)N[C@@H](CCCCN)C(=O)CCl)cc1,0.235% [at 35.3 µM]
2,CC(=O)OC(c1ccccc1)C(Cl)(Cl)Cl (stereo not given),-0.54%
3,CC(C)NCC(O)c1ccc(N)c(C#N)c1 (stereo not given),11.9% [at 35.3 µM]
4,O=C(Cl)c1ccc(Cl)cc1,1.46%
5,O=[N+]([O-])c1ccc(Cl)c(Cl)c1Cl,1.34%
6,ClC(Cl)Br,-1.56%
7,O=NN(CCO)CCO,1.72%
8,CCOC(=O)NC(O)C(Cl)(Cl)Cl (stereo not given),0.752% [at 35.3 µM]
9,COc1ccc2c(C(=O)c3ccc(Cl)cc3)c(C)n(CC(=O)O)c2c1,4.14% [at 35.3 µM]
10,O=C(CCCCl)c1ccc(F)cc1,-1.81% [at 35.3 µM]
11,Cc1cc(SCc2sc(-c3ccc(C(F)(F)F)c(F)c3)nc2C)ccc1OCC(=O)O,-0.115%
12,BrCBr,0.779%
13,CCSC(C)CC1CC(=O)C(/C(CC)=N/OC/C=C/Cl)=C(O)C1 (stereo not given),-0.417% [at 35.3 µM]
14,S=C=NCCc1ccccc1,1.93%
15,O=C(NC(=O)c1c(F)cccc1F)Nc1ccc(OC(F)(F)C(F)OC(F)(F)F)c(Cl)c1 (stereo not given),-0.507% [at 35.3 µM]
16,O=c1[nH]c2ccccc2n1CCCN1CCC(n2c(=O)[nH]c3cc(Cl)ccc32)CC1,-0.275% [at 35.3 µM]
17,COC(=O)c1ccccc1S(=O)(=O)NC(=O)N(C)c1nc(C)nc(OC)n1,0.902%
18,Cc1ncc(C[n+]2csc(CCO)c2C)c(N)n1,0.943%
19,CSCCCN=C=S,-1.98%
20,CCC(C)c1cc([N+](=O)[O-])cc([N+](=O)[O-])c1OC(=O)C=C(C)C (stereo not given),4.25%

row,SMILES,activation
1,CNC(=O)Oc1cccc(C(C)C)c1,-0.651%
2,Nc1cc(Cl)ccc1Cl,-2.73%
3,COc1cccc([C@@]2(O)CCCC[C@@H]2CN(C)C)c1,9.8% [at 35.3 µM]
4,COc1cccc(C(=O)NN(C(=O)c2cc(C)cc(C)c2)C(C)(C)C)c1C,-0.548%
5,N[C@@H](Cc1ccc(Oc2cc(I)c(O)c(I)c2)c(I)c1)C(=O)O,-0.257% [at 35.3 µM]
6,CO/N=C(/C1=NOCCO1)c1ccccc1Oc1ncnc(Oc2ccccc2Cl)c1F,1.28%
7,CC[C@H](C)[C@H]1O[C@]2(C=C[C@@H]1C)C[C@@H]1C[C@@H](C/C=C(\C)[C@@H](O[C@H]3C[C@H](OC)[C@@H](O[C@H]4C[C@H](OC)[C@@H](NC)[C@H](C)O4)[C@H](C)O3)[C@@H](C)/C=C/C=C3\CO[C@@H]4[C@H](O)C(C)=C[C@@H](C(=O)O1)[C@]34O)O2,14.3%
8,CCCCN(N=O)C(=N)N[N+](=O)[O-],1.51%
9,CCN(CC)c1nc(C)cc(OP(=S)(OC)OC)n1,0.304%
10,CC(=O)[O-].CC(=O)[O-].O.O.O.[Pb+2],0%
11,O=CCCl,-0.0819%
12,CC(C)C(Nc1ccc(C(F)(F)F)cc1Cl)C(=O)OC(C#N)c1cccc(Oc2ccccc2)c1 (stereo not given),-3.38%
13,CC(C)=CC1C(C(=O)OC(C#N)c2cccc(Oc3ccccc3)c2)C1(C)C (stereo not given),1.21%
14,O=C(N[C@H]1CN2CCC1CC2)c1cc2ccoc2cn1,1.2%
15,CCOc1nc(C(Cl)(Cl)Cl)ns1,-2.27%
16,CC(C)C1CCC(Cc2ccc(Cl)cc2)C1(O)Cn1cncn1 (stereo not given),16.2%
17,CC(=O)NNc1ccccc1,-0.665%
18,COc1cc(CC(C)N)c(OC)cc1Br (stereo not given),1.89%
19,Cn1c(CCCC(=O)O)nc2cc(N(CCCl)CCCl)ccc21,-0.96% [at 35.3 µM]
20,CN1C(=O)[C@@H](NC(=O)c2cc3ccccc3[nH]2)N=C(c2ccccc2)c2ccccc21,-0.671% [at 35.3 µM]
